According to PubChem BioAssay (NCI):
Values joined by “and” are separate entries in the source; they are usually repeats but may differ in a detail not shown here. Identical values can stand only once. This is part of a sample that, as a whole, favours compounds with a hit. Of some 83,000 tested, about 20% had one in any assay.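 Method: cells in 96-well plates; compound added at one concentration; 48 h incubation; percent growth measured; values under 10 scored active.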 Active and inactive are the calls of the source.

Each molecule was assayed on RXF 393 renal (assay: NCI-60 one-dose screen, 48 h (100 = growth as untreated, 0 = no growth, -100 = all killed)). Conditions: 10 µM unless noted.

How did the growth turn out when Cc1c(C(C)(C)O)cn2ncnc(Oc3ccc(NC(=O)Nc4ccc(Cl)c(C(F)(F)F)c4)cc3)c12 was run?
Its growth is 39% (inactive).

Cc1ccc(C(=O)N(CCCN)[C@@H](c2nc3cc(Cl)ccc3c(=O)n2Cc2ccccc2)C(C)C)cc1 was tested. Which growth did it give?
The growth was 6.94% (active).

Which growth does the source give for O=c1ccc2nc(-c3ccccn3)nn(-c3ccccc3)c-2c1 here?
The growth was 65% (inactive).

For COc1ccc(-c2ccc(-c3ccc(C(=N)N)cn3)o2)cc1Cl, which growth is on record?
The growth was 56.6% (inactive).

With Cc1ccc(Nc2nc(-c3cc(O)c(C)c(C)c3O)cs2)cc1 as the molecule, how does the growth read?
Its growth is 99.3% (inactive).

For COC(=O)/C=C1/SC(N2N=C(c3cccs3)CC2c2ccc(F)cc2)=NC1=O (stereo unspecified), which growth is on record?
The growth was 48.7% (inactive).

Which growth does the source give for COC(=O)c1[nH]nc(OC)c1C1(C(C#N)c2nc3ccccc3s2)CCCc2ccccc21 (stereo unspecified) here?
The growth was 117% (inactive).

How did the growth turn out when CCOC(=O)c1c(-c2ccc(C)cc2)c(C#N)c(=O)n(-c2cccc(C(F)(F)F)c2)c1N was run?
Its growth is 101% (inactive).

Which growth does the source give for COc1cc2nc3cc([N+](=O)[O-])ccc3c(NCCNCC(C)(C)O)c2cc1OC here?
Its growth is -47.3% (active).

For Cc1ccc(C(=O)Nc2ccc(CN3CCN(C)CC3)c(C(F)(F)F)c2)cc1C#Cc1cnc(N)cc1C#N, which growth is on record?
Its growth is -88.6% (active).

How did the growth turn out when OCCN1CCN(CC/C=C2\c3ccccc3Sc3ccc(Cl)cc32)CC1 was run?
Its growth is 23.5% (inactive).

For CCCCCCNC(=O)Oc1ccc(/C(=C(/CC)Cc2ccccc2)c2ccc(OCCCN(C)C)cc2)cc1, which growth is on record?
The growth was 80.3% (inactive).

O=c1cc(N/N=C/c2ccc(F)cc2)c2cc(Cl)ccc2[nH]1 was tested. Which growth did it give?
The growth was 113% (inactive).

O=C(Nc1ccccc1C(=O)N/N=C(\c1ccccc1)c1ccccn1)c1ccccc1 was tested. Which growth did it give?
The growth was 21.4% (inactive).

For FC(F)(F)Sc1ccc(/C=C/c2cc(/C=C/c3ccc(SC(F)(F)F)cc3)n(-c3ccccc3)n2)cc1, which growth is on record?
Its growth is 113% (inactive).

How did the growth turn out when Cc1ccc(-c2nc3nc(-c4ccc(Cl)cc4)nc(N4CCCNCC4)c3o2)cc1 was run?
The growth was 80.2% (inactive).

CN1CCN(c2ccc(/C=C/C(=O)c3ccc(O)cc3)cc2)CC1 was tested. Which growth did it give?
Its growth is 95.3% (inactive).

For COc1ccc(/C(C)=C(\c2ccc(OCCN3CCOCC3)cc2)c2ccc(OC(=O)C3CCCCC3)cc2)cc1, which growth is on record?
Its growth is 121% (inactive).

Which growth does the source give for CS(=O)(=O)Nc1cc(-c2ccc3ncnc(Nc4ccc(F)c(Cl)c4)c3c2)cnc1Cl here?
Its growth is -34.2% (active).

With CCOc1ccc(C(=O)Cc2ccccc2)cc1 as the molecule, how does the growth read?
Its growth is 117% (inactive) and 96.4% (inactive).

Which growth does the source give for CCCc1cc(C(N)=S)ccn1 here?
The growth was 111% (inactive).

Which growth does the source give for COc1ccc(-c2ccc(-c3ccc(C(=N)N)cn3)s2)cc1Cl here?
The growth was 64.5% (inactive).

With Nc1nc(CSc2n[nH]c(N)n2)nc(Nc2ccccc2)n1 as the molecule, how does the growth read?
Its growth is 114% (inactive).

COC(=O)c1nc(-c2ccccc2)oc1S(=O)(=O)N(C)CCO was tested. Which growth did it give?
Its growth is 64.8% (inactive).

With Nc1nc(Cl)nc2c1ncn2C1OC(CO)C(O)C1O (stereo unspecified) as the molecule, how does the growth read?
The growth was 123% (inactive) and 118% (inactive).

With Cc1ccc(NC(=O)c2sc3nc(C)c(C(=O)c4ccccc4)cc3c2N)cc1 as the molecule, how does the growth read?
The growth was 98.8% (inactive).

How did the growth turn out when O=Nc1ccc(NO)c2ccccc12 was run?
Its growth is 114% (inactive) and 97.2% (inactive).

For N=C1/C(=C2\NC3C=CC=CC3S2)C(c2ccc(Cl)cc2)C2C(=O)N(c3ccccc3)C(=S)N12 (stereo unspecified), which growth is on record?
Its growth is 95.7% (inactive).

Which growth does the source give for COc1cccc(C2C(C#N)=C(N)Oc3cc(OCCCCCC[P+](c4ccccc4)(c4ccccc4)c4ccccc4)ccc32)c1 (stereo unspecified) here?
Its growth is -63.8% (active).

For C=C1CC[C@@H]2[C@](C)(COC(C)=O)[C@H](OC(C)=O)CC[C@@]2(C)[C@@H]1CC(Nc1ccc(S(=O)(=O)Nc2nccs2)cc1)C1=CCOC1=O (stereo partly specified), which growth is on record?
The growth was -50.6% (active).

Which growth does the source give for CCNC(=O)Oc1ccc(/C(=C(/C)Cc2ccc(OC)cc2)c2ccc(OCCN(CC)CC)cc2)cc1 here?
The growth was 49.7% (inactive).

O=C1OCC2=C1C(c1cccc(C(F)(F)F)c1)c1cc3c(cc1N2CCO)CCC3 (stereo unspecified) was tested. Which growth did it give?
The growth was 49.7% (inactive).

Which growth does the source give for O=C(Nc1ccc2ccccc2c1)c1cc2ccccc2cc1O here?
The growth was 115% (inactive).

How did the growth turn out when CCOC(=O)c1nnn(Cc2cc(=O)oc3c2ccc2ccccc23)c1C was run?
The growth was 112% (inactive).

For CCC(=O)Oc1cc(Cl)c(Cl)cc1Cl, which growth is on record?
Its growth is 113% (inactive).

Which growth does the source give for COc1ccc(C(=O)c2ccc(OC)c(OC)c2OC)cc1 here?
The growth was 9.82% (active) and 15.4% (inactive).

Cn1cc(-c2nonc2-c2cn(C)c3ccc(Br)cc23)c2ccccc21 was tested. Which growth did it give?
Its growth is 42.4% (inactive).

With CC(C)(C)c1cc(NC(=O)Nc2ccc(-c3cn4c(n3)sc3cc(OCCN5CCOCC5)ccc34)cc2)no1 as the molecule, how does the growth read?
Its growth is -6.16% (active) and -13.6% (active).

Each molecule was assayed on SF-268 CNS in the same assay as above. Conditions: 10 µM unless noted.

Cc1c(C(C)(C)O)cn2ncnc(Oc3ccc(NC(=O)Nc4ccc(Cl)c(C(F)(F)F)c4)cc3)c12 was tested. Which growth did it give?
Its growth is 45.3% (inactive).

Which growth does the source give for Cc1ccc(C(=O)N(CCCN)[C@@H](c2nc3cc(Cl)ccc3c(=O)n2Cc2ccccc2)C(C)C)cc1 here?
Its growth is -21.8% (active).

With O=c1ccc2nc(-c3ccccn3)nn(-c3ccccc3)c-2c1 as the molecule, how does the growth read?
The growth was 98% (inactive).

With COc1ccc(-c2ccc(-c3ccc(C(=N)N)cn3)o2)cc1Cl as the molecule, how does the growth read?
The growth was 46.5% (inactive).

For Cc1ccc(Nc2nc(-c3cc(O)c(C)c(C)c3O)cs2)cc1, which growth is on record?
Its growth is 92.3% (inactive).

COC(=O)/C=C1/SC(N2N=C(c3cccs3)CC2c2ccc(F)cc2)=NC1=O (stereo unspecified) was tested. Which growth did it give?
Its growth is 32.4% (inactive).

COC(=O)c1[nH]nc(OC)c1C1(C(C#N)c2nc3ccccc3s2)CCCc2ccccc21 (stereo unspecified) was tested. Which growth did it give?
Its growth is 101% (inactive).

Which growth does the source give for CCOC(=O)c1c(-c2ccc(C)cc2)c(C#N)c(=O)n(-c2cccc(C(F)(F)F)c2)c1N here?
Its growth is 97% (inactive).

COc1cc2nc3cc([N+](=O)[O-])ccc3c(NCCNCC(C)(C)O)c2cc1OC was tested. Which growth did it give?
Its growth is -10.8% (active).

How did the growth turn out when Cc1ccc(C(=O)Nc2ccc(CN3CCN(C)CC3)c(C(F)(F)F)c2)cc1C#Cc1cnc(N)cc1C#N was run?
Its growth is -14.7% (active).

How did the growth turn out when OCCN1CCN(CC/C=C2\c3ccccc3Sc3ccc(Cl)cc32)CC1 was run?
The growth was 51.7% (inactive) and 46.6% (inactive).

For CCCCCCNC(=O)Oc1ccc(/C(=C(/CC)Cc2ccccc2)c2ccc(OCCCN(C)C)cc2)cc1, which growth is on record?
Its growth is 80.8% (inactive).

How did the growth turn out when O=c1cc(N/N=C/c2ccc(F)cc2)c2cc(Cl)ccc2[nH]1 was run?
The growth was 106% (inactive).

O=C(Nc1ccccc1C(=O)N/N=C(\c1ccccc1)c1ccccn1)c1ccccc1 was tested. Which growth did it give?
Its growth is 15.5% (inactive).

With FC(F)(F)Sc1ccc(/C=C/c2cc(/C=C/c3ccc(SC(F)(F)F)cc3)n(-c3ccccc3)n2)cc1 as the molecule, how does the growth read?
The growth was 91% (inactive).

Cc1ccc(-c2nc3nc(-c4ccc(Cl)cc4)nc(N4CCCNCC4)c3o2)cc1 was tested. Which growth did it give?
The growth was 97% (inactive).

CN1CCN(c2ccc(/C=C/C(=O)c3ccc(O)cc3)cc2)CC1 was tested. Which growth did it give?
The growth was 95.8% (inactive).

For COc1ccc(/C(C)=C(\c2ccc(OCCN3CCOCC3)cc2)c2ccc(OC(=O)C3CCCCC3)cc2)cc1, which growth is on record?
Its growth is 101% (inactive).

How did the growth turn out when CS(=O)(=O)Nc1cc(-c2ccc3ncnc(Nc4ccc(F)c(Cl)c4)c3c2)cnc1Cl was run?
Its growth is 12.3% (inactive).

With CCOc1ccc(C(=O)Cc2ccccc2)cc1 as the molecule, how does the growth read?
Its growth is 110% (inactive) and 117% (inactive).

Which growth does the source give for CCCc1cc(C(N)=S)ccn1 here?
The growth was 114% (inactive).

COc1ccc(-c2ccc(-c3ccc(C(=N)N)cn3)s2)cc1Cl was tested. Which growth did it give?
Its growth is -30.5% (active).

With Nc1nc(CSc2n[nH]c(N)n2)nc(Nc2ccccc2)n1 as the molecule, how does the growth read?
Its growth is 93.1% (inactive).

Which growth does the source give for COC(=O)c1nc(-c2ccccc2)oc1S(=O)(=O)N(C)CCO here?
Its growth is 92.3% (inactive).

Nc1nc(Cl)nc2c1ncn2C1OC(CO)C(O)C1O (stereo unspecified) was tested. Which growth did it give?
Its growth is 57.6% (inactive) and 63.4% (inactive).

How did the growth turn out when Cc1ccc(NC(=O)c2sc3nc(C)c(C(=O)c4ccccc4)cc3c2N)cc1 was run?
The growth was 91.1% (inactive).

How did the growth turn out when O=Nc1ccc(NO)c2ccccc12 was run?
The growth was 102% (inactive) and 83.9% (inactive).

For N=C1/C(=C2\NC3C=CC=CC3S2)C(c2ccc(Cl)cc2)C2C(=O)N(c3ccccc3)C(=S)N12 (stereo unspecified), which growth is on record?
Its growth is 99.5% (inactive).

COc1cccc(C2C(C#N)=C(N)Oc3cc(OCCCCCC[P+](c4ccccc4)(c4ccccc4)c4ccccc4)ccc32)c1 (stereo unspecified) was tested. Which growth did it give?
Its growth is -38.5% (active).

With C=C1CC[C@@H]2[C@](C)(COC(C)=O)[C@H](OC(C)=O)CC[C@@]2(C)[C@@H]1CC(Nc1ccc(S(=O)(=O)Nc2nccs2)cc1)C1=CCOC1=O (stereo partly specified) as the molecule, how does the growth read?
The growth was 21.3% (inactive).

With CCNC(=O)Oc1ccc(/C(=C(/C)Cc2ccc(OC)cc2)c2ccc(OCCN(CC)CC)cc2)cc1 as the molecule, how does the growth read?
The growth was 67.1% (inactive).

With O=C1OCC2=C1C(c1cccc(C(F)(F)F)c1)c1cc3c(cc1N2CCO)CCC3 (stereo unspecified) as the molecule, how does the growth read?
Its growth is 17.3% (inactive).

Which growth does the source give for O=C(Nc1ccc2ccccc2c1)c1cc2ccccc2cc1O here?
Its growth is 7.54% (active).

With CCOC(=O)c1nnn(Cc2cc(=O)oc3c2ccc2ccccc23)c1C as the molecule, how does the growth read?
Its growth is 105% (inactive).

CCC(=O)Oc1cc(Cl)c(Cl)cc1Cl was tested. Which growth did it give?
The growth was 97.9% (inactive).

COc1ccc(C(=O)c2ccc(OC)c(OC)c2OC)cc1 was tested. Which growth did it give?
The growth was 49.3% (inactive) and 42.7% (inactive).

With Cn1cc(-c2nonc2-c2cn(C)c3ccc(Br)cc23)c2ccccc21 as the molecule, how does the growth read?
Its growth is 37.3% (inactive).

Which growth does the source give for CC(C)(C)c1cc(NC(=O)Nc2ccc(-c3cn4c(n3)sc3cc(OCCN5CCOCC5)ccc34)cc2)no1 here?
Its growth is 37.2% (inactive) and 22.8% (inactive).
